The antibiotic and cytotoxicity screens of Wong et al. (2023)
Screen size: about 39,000 compounds; about 500 (1.3%) were called active. For the sample, actives were picked, then their nearest neighbours and some compounds at random.

What follows are compounds tested on S. aureus RN4220 (assay: growth inhibition call (relative growth <= 0.2)). Settings: 50 µM.
CCn1cc(C(=O)O)c(=O)c2cc(F)c(N3CCN(C)CC3)cc21.CS(=O)(=O)O was tested, and the growth inhibition call was “active”.
For O=c1[nH]cccc1F, the growth inhibition call was “inactive”.
With COc1ccc(NC(=O)Nc2ccc3c(c2)CC(=O)N([C@@H](C)CO)C[C@H](C)[C@H](CN(C)S(=O)(=O)c2c(C)noc2C)O3)cc1 the growth inhibition call was “inactive”.
In the case of COc1c(C)c2c(c(O)c1CC=C(C)CCC(=O)O)C(=O)OC2, the growth inhibition call is reported as “inactive”.
With COc1cc(NC(=O)CCN2CCC(OC(=O)Nc3ccccc3-c3ccccc3)CC2)c(Cl)cc1CNC[C@H](O)c1ccc(O)c2nc(O)ccc12 the growth inhibition call was “inactive”.
With O=C([C@H]1CCCO1)N1CCNCC1 the growth inhibition call was “inactive”.
For C[C@@H]1CN([C@H](C)CO)C(=O)c2cccc(NC(=O)c3nc4ccccc4s3)c2O[C@@H]1CN(C)Cc1ccc(Cl)c(Cl)c1, the growth inhibition call was “inactive”.
With C[C@@H]1CN([C@H](C)CO)C(=O)c2cccc(NC(=O)Nc3ccc(C(F)(F)F)cc3)c2O[C@@H]1CN(C)Cc1ccc(Oc2ccccc2)cc1 the growth inhibition call was “inactive”.
With COC(=O)[C@H]1CCc2nc[nH]c2C1 the growth inhibition call was “inactive”.
For COc1cc(N2CCC(N)CC2)ccc1Nc1ncc(Cl)c(-c2c[nH]c3ccccc23)n1, the growth inhibition call was “active”.
For COc1ccc(NC(=O)Nc2ccc3c(c2)C(=O)N([C@H](C)CO)C[C@H](C)[C@@H](CN(C)C(=O)Nc2ccccc2)OCCCC[C@@H](C)O3)cc1, the growth inhibition call was “inactive”.
O=C(C[C@H]1CC[C@H]2[C@@H](COC[C@@H](O)CN2C(=O)Nc2ccc(C(F)(F)F)cc2)O1)NCCc1ccncc1 was tested, and the growth inhibition call was “active”.
For C[C@@H]1CN([C@H](C)CO)C(=O)CCCn2nncc2CO[C@@H]1CN(C)C(=O)Nc1ccc(C(F)(F)F)cc1, the growth inhibition call was “inactive”.
For O=C(N[C@@H](c1ccc(-c2ccccc2)cc1)c1cnccn1)C1CCN(Cc2ccc(Cl)c(Cl)c2)CC1, the growth inhibition call was “inactive”.
With COC(=O)c1nc[nH]c1C(=O)OC the growth inhibition call was “inactive”.
In the case of COc1ccc(CC(=O)c2ccc(O)cc2O)cc1, the growth inhibition call is reported as “inactive”.
For C[C@@H]1CN([C@@H](C)CO)C(=O)c2cc(NC(=O)NC3CCCCC3)ccc2O[C@@H]1CN(C)Cc1ccc(Oc2ccccc2)cc1, the growth inhibition call was “inactive”.
With CNC1CCC(c2ccc(Cl)c(Cl)c2)c2ccccc21.Cl (stereo unspecified) the growth inhibition call was “active”.
With COCC(=O)N1CC[C@]2(CC1)CN([C@H](CO)c1c2c2ccc(cc2n1C)OC)C(=O)Cc1ccccc1 the growth inhibition call was “inactive”.
CCCNC(=O)N1C[C@@H](O)COC[C@H]2O[C@H](CC(=O)NCCCN3CCOCC3)CC[C@@H]21 was tested, and the growth inhibition call was “inactive”.
For O=C(C[C@@H]1CC[C@H]2[C@@H](COC[C@H](O)CN2S(=O)(=O)c2ccccc2)O1)N1CCOCC1, the growth inhibition call was “inactive”.
For COc1ccc2c3c([nH]c2c1)[C@H](CO)N(C[C@]13CCN(CC1)Cc1ccc(cc1)F)C(=O)Nc1ccc(cc1)F, the growth inhibition call was “inactive”.
In the case of CS(=O)(=O)N1CCC2(CC1)OCCO2, the growth inhibition call is reported as “inactive”.
With Cc1noc(C)c1NC(=O)N(C)C[C@H]1Oc2ccc(NS(=O)(=O)c3c(C)noc3C)cc2CC(=O)N([C@H](C)CO)C[C@H]1C the growth inhibition call was “inactive”.
For CN1C(=O)c2cc(NS(=O)(=O)c3ccc(F)cc3)ccc2OC[C@H]2O[C@H](CC(=O)NCC(F)(F)F)CC[C@H]21, the growth inhibition call was “inactive”.
With CO[C@@H]1CN(C)C(=O)c2ccc(NC(=O)c3ccc(F)cc3)cc2OC[C@@H](C)N(C(=O)CN(C)C)C[C@@H]1C the growth inhibition call was “inactive”.
In the case of CC(=CC(=O)OCCCCCCCCC(=O)O)CC1OCC(CC2OC2C(C)C(C)O)C(O)C1O (stereo unspecified), the growth inhibition call is reported as “active”.
For C[C@@H]1CN([C@@H](C)CO)C(=O)CCCn2nncc2CO[C@H]1CN(C)C(=O)Nc1ccc(C(F)(F)F)cc1, the growth inhibition call was “inactive”.
With Cc1csc2c(Cl)ncnc12 the growth inhibition call was “inactive”.
With Cc1cc(CN)cc(C)c1NC(=O)c1ccc(-c2cc(Cl)ccc2Cl)o1 the growth inhibition call was “active”.
With O=S1(=O)C[C@@H]2NC(=S)N[C@@H]2C1 the growth inhibition call was “inactive”.
With C[C@H]1CN([C@@H](C)CO)C(=O)Cc2cc(NC(=O)CCCCCC(=O)Nc3ccccc3N)ccc2O[C@@H]1CN(C)C(=O)Nc1ccc(C(F)(F)F)cc1 the growth inhibition call was “inactive”.
C[C@@H]1CN([C@@H](C)CO)C(=O)c2cc(NC(=O)NC3CCCCC3)ccc2O[C@@H](C)CCCCO[C@H]1CN(C)S(=O)(=O)c1ccc(F)cc1 was tested, and the growth inhibition call was “inactive”.
With C[C@H](CO)N1C[C@H](C)[C@@H](CN(C)Cc2ccc(C(F)(F)F)cc2)OCCCC[C@H](C)Oc2ccc(NC(=O)c3ccccc3)cc2C1=O the growth inhibition call was “inactive”.
In the case of Cn1c(=O)c2c(ncn2CC(=O)N2CCN(c3ccccc3F)CC2)n(C)c1=O, the growth inhibition call is reported as “inactive”.
With C[C@@H]1CCCCO[C@@H](CN(C)Cc2ccc(Cl)c(Cl)c2)[C@H](C)CN([C@H](C)CO)C(=O)c2cc(NC(=O)C3CCCCC3)ccc2O1 the growth inhibition call was “inactive”.
In the case of O=C(N[C@H](c1ccc(F)cc1)c1ccc2ccccc2n1)C1CCN(CCOc2ccc(Cl)cc2)CC1, the growth inhibition call is reported as “active”.
In the case of C[C@H](CO)N1C[C@H](C)[C@@H](CN(C)Cc2ccc(C(F)(F)F)cc2)OCCCC[C@H](C)Oc2ccc(NC(=O)c3ccncc3)cc2C1=O, the growth inhibition call is reported as “inactive”.
In the case of CC1=C(C(=O)O)N2C(=O)[C@@H](NC(=O)[C@@H](N)c3ccccc3)[C@H]2SC1, the growth inhibition call is reported as “inactive”.
For CC(C)NC(=O)Nc1ccc2c(c1)C(=O)N([C@H](C)CO)C[C@@H](C)[C@H](CN(C)C(=O)C1CCCCC1)OCCCC[C@H](C)O2, the growth inhibition call was “inactive”.
For CO[C@H]1O[C@H](CO)[C@@H](OC(=O)Nc2ccc(Br)cc2)[C@@H]2OC(=O)[C@H](Cc3cccc(Br)c3)C/C=C/C[C@@H](Cc3cccc(Br)c3)C(=O)O[C@@H]12, the growth inhibition call was “inactive”.
For Cc1noc(C)c1NC(=O)Nc1cccc2c1O[C@@H](CN(C)C(=O)Nc1ccc(C(F)(F)F)cc1)[C@@H](C)CN([C@H](C)CO)C2=O, the growth inhibition call was “inactive”.
For Cc1noc(C)c1S(=O)(=O)N(C)C[C@@H]1Oc2ccc(NS(=O)(=O)c3ccc(F)cc3)cc2C(=O)N([C@H](C)CO)C[C@@H]1C, the growth inhibition call was “inactive”.
For O=C1O[C@@H](c2ccccc2)[C@@H](c2ccccc2)N2[C@@H](c3ccc(O)cc3)[C@]3(C(=O)Nc4ccc(C#CC5=CCCCC5)cc43)[C@@H](C(=O)N3CCCCCCC3)[C@H]12, the growth inhibition call was “inactive”.
For CN1CCN(C(=O)C[C@H]2C[C@H]3c4cc(NC(=O)c5ccc6c(c5)OCO6)ccc4O[C@H]3[C@H](CO)O2)CC1, the growth inhibition call was “inactive”.
For CC1=CC(=O)c2ccccc2C1=O, the growth inhibition call was “active”.
With CCC(=C(CC)c1ccc(O)cc1)c1ccc(O)cc1 the growth inhibition call was “inactive”.
In the case of C[C@@H]1CCCCO[C@@H](CN(C)Cc2ccc(C(=O)Nc3ccccc3N)cc2)[C@@H](C)CN([C@H](C)CO)C(=O)c2cc(NC(=O)c3ccccc3)ccc2O1, the growth inhibition call is reported as “inactive”.
For CN(C)[C@@H]1C(=O)[C@@H](C(N)=O)C(=O)[C@@]2(O)C(=O)[C@H]3C(=O)c4c(O)ccc(Cl)c4[C@@H](O)[C@H]3C[C@@H]12, the growth inhibition call was “active”.
For Cc1coc2c1C(=O)C(=O)c1c-2ccc2c1CCCC2(C)C, the growth inhibition call was “inactive”.
For NC[C@H]1O[C@H](O[C@H]2[C@H](O[C@@H]3O[C@H](CO)[C@@H](O)[C@H]3O)[C@@H](O)[C@H](N)C[C@@H]2N)[C@H](N)[C@@H](O)[C@@H]1O, the growth inhibition call was “inactive”.
For CS(=O)(=O)O.CSc1ccc2c(c1)C(N1CCN(C)CC1)Cc1ccccc1S2 (stereo unspecified), the growth inhibition call was “active”.
For COc1ccccc1[C@@H](NC(=O)C1CCN(CCOc2ccc(Cl)cc2Cl)CC1)c1ccccn1, the growth inhibition call was “inactive”.
Cc1c2oc3c(C)ccc(C(=O)N[C@@H]4C(=O)N[C@@H](C(C)C)C(=O)N5CCC[C@H]5C(=O)N(C)CC(=O)N(C)[C@@H](C(C)C)C(=O)O[C@@H]4C)c3nc-2c(C(=O)N[C@@H]2C(=O)N[C@@H](C(C)C)C(=O)N3CCC[C@H]3C(=O)N(C)CC(=O)N(C)[C@@H](C(C)C)C(=O)O[C@@H]2C)c(N)c1=O was tested, and the growth inhibition call was “active”.
For C[C@@H]1CCCCO[C@@H](CN(C)C(=O)Nc2ccc3c(c2)OCO3)[C@@H](C)CN([C@@H](C)CO)C(=O)c2cc(NC(=O)Cc3ccccc3)ccc2O1, the growth inhibition call was “inactive”.
With Cc1ccc(-c2c[nH]c(=S)[nH]2)cc1 the growth inhibition call was “inactive”.
In the case of C[C@@H]1CN([C@H](C)CO)C(=O)c2cc(NC(=O)NC3CCCCC3)ccc2O[C@@H]1CN(C)Cc1ccc(Cl)c(Cl)c1, the growth inhibition call is reported as “inactive”.
COc1cccnc1N was tested, and the growth inhibition call was “inactive”.
For Cc1noc(C)c1NC(=O)Nc1ccc2c(c1)C(=O)N([C@@H](C)CO)C[C@@H](C)[C@@H](CN(C)C(=O)Nc1ccccc1)OCCCC[C@@H](C)O2, the growth inhibition call was “inactive”.
In the case of CO[C@@H]1[C@@H](O[C@@H]2O[C@H](C)[C@@H](O[C@H]3C[C@@](C)(O)[C@@H](OC(=O)CC(C)C)[C@H](C)O3)[C@H](N(C)C)[C@H]2O)[C@@H](CC=O)C[C@@H](C)[C@@H](O)/C=C\C=C/C[C@@H](C)OC(=O)C[C@H]1OC(C)=O, the growth inhibition call is reported as “active”.
For O=C1O[C@H](c2ccccc2)[C@H](c2ccccc2)N2[C@H]1[C@@H](C(=O)N1CCN(c3ncccn3)CC1)[C@]1(C(=O)Nc3ccc(C#CC4=CCCCC4)cc31)[C@H]2c1ccc(O)cc1, the growth inhibition call was “inactive”.
In the case of NCCOB(c1ccccc1)c1ccccc1, the growth inhibition call is reported as “inactive”.
With COc1cccc2c1C(=O)c1c(O)c3c(c(O)c1C2=O)C[C@@](O)(C(=O)CO)C[C@@H]3O[C@H]1C[C@H](N)[C@@H](O)[C@H](C)O1 the growth inhibition call was “active”.
With CCCNC(=O)N1C[C@@H](O)COC[C@H]2O[C@@H](CC(=O)N3CCN(C)CC3)CC[C@@H]21 the growth inhibition call was “inactive”.
With OC[C@H]1O[C@H]2O[C@@H]3[C@@H](O)[C@H](O)[C@H](O[C@@H]4[C@@H](O)[C@H](O)[C@H](O[C@@H]5[C@@H](O)[C@H](O)[C@H](O[C@@H]6[C@@H](O)[C@H](O)[C@H](O[C@@H]7[C@@H](O)[C@H](O)[C@H](O[C@@H]8[C@@H](O)[C@H](O)[C@H](O[C@@H]1[C@@H](O)[C@@H]2O)O[C@@H]8CO)O[C@@H]7CO)O[C@@H]6CO)O[C@@H]5CO)O[C@@H]4CO)O[C@@H]3CO the growth inhibition call was “inactive”.
With C[C@H](CO)N1C[C@H](C)[C@H](CN(C)CC2CC2)OCCCC[C@H](C)Oc2ccc(NC(=O)Cc3ccccc3)cc2C1=O the growth inhibition call was “inactive”.
